697 NFkB inh: inhibitors of the PMA/ionomycin-induced NF-kB reporter in 697 B cells. 697 B-cell NF-kB luciferase reporter, 16 h. hit rate 0.33% among 330,000. inhibition, % at 4 µM; in the data active = inhibition above about 35%
Gli-Sufu block: antagonists of Gli-Sufu signaling; hit rate 0.74% among 340,000; Sufu-KO-LIGHT fibroblasts, Gli luciferase reporter luminescence; inhibition, % at 5 µM; AID 588413;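 active = inhibition above about 55%, limit read from the data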;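 note: 0% = DMSO-treated cells and 100% = wells with medium but no cells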
Mdm2 MdmX PPI: inhibitors of human Mdm2/MdmX interaction. O15151+Q00987. hit rate 3% among 330,000. AID 485346. inhibition, % at 8 µM. SaOS-2 split-luciferase Mdm2/MdmX complementation, luminescence;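 active = inhibition of at least 50% at 8 µM in the primary screen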
Jurkat NFkB inh: lowers PMA/ionomycin-induced NF-kB signal in Jurkat cells; PMA/ionomycin-induced NF-kB luciferase reporter, luminescence; inhibition, % at 4 µM; hit rate 0.53% among 330,000; AID 435003; in the data active = inhibition above about 50%
KLF5 inhibitor: suppresses KLF5 promoter-driven expression; DLD-1 KLF5 promoter-luciferase reporter, luminescence; inhibition, % at 5 µM; hit rate 0.23% among 290,000;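 active = inhibition above a per-plate limit of that plate's mean compound inhibition plus 3 SD, cut at about 60% in these data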;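 note: 0% = DMSO wells and 100% = LY294002 at 200 µM; higher means less KLF5 promoter-driven luciferase light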
aSyn 5UTR inh: 5' untranslated region of α-synuclein, MLPCN primary screen; alpha-synuclein 5'UTR reporter, inhibitor activity; inhibition, % (tested at 7.5 µM); hit rate 0.82% among 300,000; AID 1813; in the data active = inhibition above about 60%; inconclusive = no clear call, values can overlap the other calls;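 note: H4 neuroglioblastoma cells stably carrying SNCA 5'UTR luciferase fusion; 0% = DMSO wells and 100% = positive control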
Jurkat NFkB conf: inhibitors of the PMA/ionomycin-induced NF-kB reporter in Jurkat cells, retest; shares compounds with Jurkat NFkB inh; Jurkat NF-kB luciferase, 16 h; inhibition, % at 4 µM; hit rate 27% among 2,700; AID 435020;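 active = inhibition reaching about 45% at 4 µM in either replicate, limit read from the data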;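 note: plate controls were PMA/ionomycin stimulated DMSO wells for no effect and unstimulated DMSO wells for full effect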
697 NFkB conf: inhibitors of the PMA/ionomycin-induced NF-kB reporter in 697 B cells, retest; hit rate 35% among 2,000; shares compounds with 697 NFkB inh; AID 449746; inhibition, % at 4 µM; 697 B-cell NF-kB luciferase, 16 h; in the data active = inhibition mostly above about 28%, no sharp cut-off; inactive = mostly below about 22%
Mdm2 MdmX conf: confirmation of human Mdm2/MdmX interaction inhibitors | shares compounds with Mdm2 MdmX PPI | Mdm2-MdmX binding, luminescent assay | inhibition, % at 8 µM | hit rate 55% among 10,000; in the data active = inhibition above about 40%
Full FLuc ctr: inhibits full-length luciferase, flagging false Mdm2/MdmX hits; shares compounds with Mdm2 MdmX PPI; SaOS-2 full-length luciferase counterscreen, luminescence; inhibition, % at 8 µM; hit rate 77% among 6,200; AID 504607;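 active = mean inhibition at 8 µM reaching about 37%, which flags the compound as non-specific, limit read from the data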;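 note: p53-null SaOS-2 cells with luciferase driven by a doxycycline-inducible promoter; compound on cells about two nights before reading with doxycycline added after day one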
Numbers without * were called inactive; i = inactive; ? = inconclusive; . = no result shown. Sampled rows, rich in hits. Any-hit rate of the full collection: about 4.1%.

SMILES	697 NFkB inh	Gli-Sufu block	Mdm2 MdmX PPI	Jurkat NFkB inh	KLF5 inhibitor	aSyn 5UTR inh	Jurkat NFkB conf	Mdm2 MdmX conf	Full FLuc ctr	others
COc1cccc2sc(Nc3nnc(-c4ccccc4Cl)o3)nc12	-30	3	65*	58*	-19	66*	45	65*	54*
CC(C)(C)OC(=O)NCCc1nnc(SCc2ccccc2Cl)o1	4	-4	15	1	10	5	.	.	.
O=C(Nc1nc(-c2cccs2)cs1)c1ccc(S(=O)(=O)N2CCCCC2)cc1	-6	7	38	12	-6	-13	.	.	.
Cc1cnc(NC(=O)c2ccc3c(c2)OCCO3)s1	-30	10	74*	70*	.	.	77*	80*	29
COc1ccc([C@H]2CC(=O)C=C(c3c(OC)cccc3OC)C2)cc1	-59	6	56*	57*	.	.	51*	53*	51*
CSc1nc(Oc2ccc3ccccc3c2)c2sccc2n1	-34	-16	55*	64*	-4	82*	31	67*	43*
Cc1ccc(S(=O)(=O)Nc2ccc3c4c(cccc24)CC3)c(C)c1	-25	0	71*	50*	4	10	28	60*	53*
COC(=O)c1ccccc1-n1cccc1C(=O)NP(=O)(N1CCOCC1)N1CCOCC1	8	-2	13	5	-19	9	.	.	.
CCOC(=O)c1[nH]c(C=O)c(C(=O)OCC)c1C	-31	34	65*	59*	42	2	39	59*	71*
COc1ccc(-c2cc(C(=O)Nc3cc(C)ccc3O)no2)cc1	-143	-42	57*	62*	-93	-132	-34	-10	.
O=C(Nc1ccc2c(c1)OCCO2)c1ccc(Cl)cc1Cl	-272	-93	-91	-152	-38	24	-96	.	.	697 NFkB conf=-211
C/C(=N\NC(=O)c1cccc(Br)c1)c1ccccn1	-95	89*	100*	92*	39	108*	1	63*	50*
c1ccc([C@H]2CN3C(=N2)Sc2ccccc23)cc1	-268	-21	-171	-137	.	.	.	.	.	697 NFkB conf=-347
CCC(=O)NC(=S)Nc1ccc(-c2nc3ccccc3s2)cc1	-184	-65	-10	-152	-103	-59	-83	.	.
Cc1cccc(/C(N)=N/OC(=O)c2ccc(Cl)cc2Cl)c1	-358	-93	-60	-202	-230	4	-53	.	.	697 NFkB conf=-277
Cc1ccc2nc(-c3ccc(NC(=O)CCN4C(=O)c5ccccc5C4=O)cc3)sc2c1	-260	-52	-33	-187	-112	-171	-171	.	.	697 NFkB conf=-192
O=[N+]([O-])c1ccccc1OCc1nc(-c2cccs2)no1	-166	-117	-179	-162	-204	-114	-121	.	.
C=CC[C@@H](CC(=O)N(CCO)Cc1ccccc1)C(=O)N[C@H](C)COC(=O)[C@@H](CC=C)Cc1ccc(F)cc1	13	-7	20	17	.	.	.	.	.
O=C(N/N=C/c1ccc(Cl)cc1)c1cc(-c2cccnc2)nc2ccccc12	-42	-18	39	66*	-23	43	15	.	.
Cc1ccc(C(=O)n2c3ccccc3c3ccccc32)cc1	-42	-10	51*	54*	-20	8	15	55*	53*
COC(=O)[C@@H]1Cc2c([nH]c3ccccc23)C(C)(C)N1C(=O)CCl	88*	21	100*	55*	-35	?	16	98*	17	697 NFkB conf=69*
COc1ccc2cc(-c3[nH]ncc3CN3CCCC3c3nonc3C)ccc2c1 (stereo not given)	-78	2	25	-33	-21	-61	.	.	.
COc1ccc(C(=O)Nc2nc(-c3ccccn3)cs2)cc1S(=O)(=O)N1CCOCC1	-2	-2	49	9	.	.	.	.	.
CCOc1ccccc1N1CCN(C(=O)c2cc3ccccc3cc2OC)CC1	-46	11	57*	57*	.	.	8	80*	69*
COc1ccc(OCc2cc(C(=O)NC3Cc4ccccc4C3)no2)c(Cl)c1	-23	-19	52*	55*	59	27	23	70*	72*
SMILES	697 NFkB inh	Gli-Sufu block	Mdm2 MdmX PPI	Jurkat NFkB inh	KLF5 inhibitor	aSyn 5UTR inh	Jurkat NFkB conf	Mdm2 MdmX conf	Full FLuc ctr	others
CC(=O)n1cc(N(C(=O)CCl)c2ccccc2)c2ccccc21	-46	2	97*	72*	-16	106*	11	100*	51*
CC(C)Cc1cc(C(=O)Nc2cccc(O)c2)no1	14	-5	-215	-203	-48	-32	-112	.	.
CCC(C)c1ccc(NC(=O)c2cccs2)cc1 (stereo not given)	-381	-127	-277	-187	-70	-71	-137	.	.	697 NFkB conf=-294
O=C(CSc1nc2c(sc3ccccc32)c(=O)n1CCCN1CCCC1)NCc1ccco1	1	18	25	-22	-6	-29	.	.	.
O=C(NN=Cc1c(O)ccc2ccccc12)c1ccc2c(c1)OCO2	-16	29	88*	67*	.	.	82*	89*	50*
CCN1CCCC1CNC(=O)c1ccc2c(c1)N(Cc1ccccc1F)C(=O)c1ccccc1S2(=O)=O (stereo not given)	-14	27	20	-15	-1	-13	.	.	.
COCC(C)NCc1ccc(OC)c(Br)c1 (stereo not given)	11	-6	23	6	-24	-24	.	.	.
O=C(/C=C/c1cccc(Cl)c1)NCCCN1CCOCC1	-2	3	13	9	-9	0	.	.	.
O=S(=O)(Nc1cccc2ncccc12)c1cccs1	-25	87*	74*	80*	8	47	64*	100*	52*
Cc1cc(NC(=O)c2cc(-c3ccncc3)nc3c(C)cccc23)no1	-26	0	61*	52*	34	32	23	49*	53*
Cc1ccc(S(=O)(=O)Nc2ccc(O)c3ccccc23)c(C)c1	.	3	.	.	-29	14	.	.	.
CCOC(=O)c1cnc(SCc2ccccc2)nc1N	-261	-74	-155	-77	-128	-183	.	.	.	697 NFkB conf=-157
COC(=O)Cc1ccc(NC(=S)N2CCN(CCO)CC2)cc1	-22	-1	12	-28	.	7	.	.	.
O=C(NCCSc1ccccc1)c1ccc(Br)cc1	-170	-111	-180	-166	-109	-67	-100	.	.
